# Source: PubChem BioAssay (National Center for Advancing Translational Sciences (NCATS))
# Pf growth 96h: Primary qHTS for delayed death inhibitors of the malarial parasite plastid, 96 hour incubation | Potency, µM (titrated, usually from 28.7 µM), inactives show top-dose activity change, negative = inhibition, most hits filed as inhibitors | AID 504834, 2011 | P. falciparum luciferase reporter growth, 96 h | 320,000 tested, 6.9% active; further: potency means the concentration at half of the fitted maximal effect; on the % scale 0 is the no-effect control and ±100 the full control effect
#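 P. falciparum expressing integrated firefly luciferase grown in erythrocytes (2% hematocrit, 0.05% parasitemia final) with compounds for 96 hours at 37 C, 5% CO2. Growth inhibition read as loss of luminescence after adding luciferase detection reagent.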
# AMA1 RON2 block: qHTS for Inhibitors of AMA1-RON; Towards Development of Antimalarial Drug Lead: Primary Screen; Plasmodium falciparum AMA1 (3D7) - RON2 peptide interaction; AlphaScreen AMA1-biotinylated RON2 peptide binding; Potency, µM (series often up to 58.2 µM), inactives show at the highest dose activity change, negative = inhibition, most hits filed as inhibitors; 360,000 tested, 0.2% active; AID 720542, 2013;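 further: potency means the concentration at half of the fitted maximal effect; 0% = vehicle wells and -100% = peptide control; nearly all actives have a fitted effect of over 45% in size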
#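 AMA1 (3D7) with his tag at 25 nM final met compounds first, then biotinylated RON2 peptide at 25 nM; detection used donor plus acceptor beads, 10 µg/mL apiece, read by AlphaScreen after 30 min at room temperature.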
# HCV inh: qHTS Assay for Inhibitors of Hepatitis C Virus (HCV); AID 651820, 2012; Potency, µM (series often up to 41.8 µM), for inactives: at the top dose activity change, negative = inhibition, most hits filed as inhibitors; 340,000 tested, 3.4% active; Huh7.5.1 HCVcc-Cre infection, luciferase reporter, 44 h; further: potency means the concentration at half of the fitted maximal effect; on the % scale 0 is the no-effect control and ±100 the full control effect
#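 A cell-based infection assay in which seeded cells (1,000 per well) receive test compound after 4 h, are inoculated with HCVcc-Cre at approximately 0.5 moi, and are incubated 44 h before luminescence detection.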
# Shiga inhibitor: A qHTS for Small Molecule Inhibitors of Shiga Toxin | Vero cells, Shiga toxin protein synthesis inhibition reporter | inhibition, % at 38.7 µM | 290,000 tested, 9.2% active; in the data active means inhibition mostly above about 28%, no sharp cut-off; inactive means mostly below about 43%; further: 0% is about no effect
# Pf growth 48h: Primary qHTS for delayed death inhibitors of the malarial parasite plastid, 48 hour incubation; Potency, µM (doses to about 28.7 µM), inactives show at the top dose activity change, negative = inhibition, hits mostly inhibitors; 310,000 tested, 5.9% active; P. falciparum luciferase growth in erythrocytes, 48 h; further: potency means the concentration at half of the fitted maximal effect; on the % scale 0 is the no-effect control and ±100 the full control effect
#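 In quantitative HTS format, infected erythrocytes bearing luciferase-reporter parasites were treated for a single generation at 37 C. Luminescence after adding detection reagent served as the growth measure.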
# Cycloheximide cs: Cycloheximide Counterscreen for Small Molecule Inhibitors of Shiga Toxin | max response, % | 300,000 tested, 12% active | cell reporter, cycloheximide protein synthesis inhibition counterscreen; in the data active means max response mostly above about 13%, no sharp cut-off; inactive means mostly below about 14%; further: read at 38.3 µM for the half of the compounds with a filed dose; 0% is about no effect
# The depositor's hits bear a star; ? = inconclusive; . = no result shown; ! = not confirmed by another sample; [ ] = another dose, or the depositor's remark. The list is not random: actives were taken first. Their share in the collection is about 21%. Unless noted, the call rests on the fitted dose curve; in most records, active means well fitted curve in the direction sought with a large enough effect; inconclusive means small, poorly fitted or top-dose-only effect, or another doubt; inactive means no such curve, though single readings can be large; an effect the other way counts as inactive or inconclusive.
SMILES,Pf growth 96h,AMA1 RON2 block,HCV inh,Shiga inhibitor,Pf growth 48h,Cycloheximide cs
Cc1cccc(N(CC(=O)NCCSc2ccccn2)S(=O)(=O)c2ccccc2)c1,?,-7%,?,-9,?,-3
CCOC(=O)CC1(CC(=O)OCC)NC(=O)c2c(C)sc(C(=O)OCC)c2N1,3.7µM*,-13%,-17%,-1,-5%,-3
S=C1NCCNC(=S)NCCOCCOCCN1,-11%,36%,11%,-13,12%,-6
O=S(=O)(c1ccc(F)cc1)N1CCN(C(=S)NCC2CCCO2)CC1 (stereo unspecified),2.1µM*,-2%,?,.,2.6µM*,.
Nc1c(Cl)ncnc1NCCc1ccc(O)cc1,31%,0%,6.3µM*,16,12%,1
Cc1cc(=O)oc2c1c(C)nn2-c1ccc(Br)cc1,2.9µM*,-2%,?,-8,-28%,1
O=C1c2cccnc2C(=O)N1Cc1ccc(S(=O)(=O)N2CCOc3ccccc32)cc1,72%,-1%,3%,-8,13%,1
CC(=O)Nc1ccc(NC(=O)c2ccc([N+](=O)[O-])cc2Cl)cc1,20%,7%,14%,29,29%,-1
CCNc1nc(NC(C)C)nc(N(C#N)CCOc2ccccc2)n1,.,-17%,22µM*,-14,?,-6
Cc1ccc(-n2nnnc2-c2nc3ccccc3s2)cc1,?,8%,13%,51*,-18%,15*
COc1ccccc1NC(=O)Nc1nc(CC(=O)NCc2ccc(F)cc2)cs1,?,-23%,7.1µM*,.,?,.
C=CCn1c(SCc2c(C)noc2C)nc2sc3c(c2c1=O)CCCC3,2.1µM*,4%,?,-11,13µM*,-4
CC12CCC(C(=O)OC3CCCCC3)(OC1=O)C2(C)C (stereo unspecified),12µM*,-3%,24%,-5,31%,-2
O=[N+]([O-])c1cc(/C=N/NC(=S)Nc2ccccc2Cl)ccc1Cl,59%[5.75 µM],52%,?,21,-19%,10
CC(Cc1cnccn1)NC(=O)c1cc(COc2ccc(F)cc2F)on1 (stereo unspecified),58%,-7%,-7%,-15,23%,9
O=C(Nc1ccnn1C1CCN(Cc2c[nH]c3ccccc23)CC1)c1ccccc1,29%,-16%,9%,-2,?,1
COc1ccc(CNc2cc(C)ccn2)c(O)c1,15%,?,-3%,79*,.,25*
Cn1nccc1C(=O)N1CCCC(N2CCN(Cc3ccc4c(c3)OCO4)CC2)C1 (stereo unspecified),-21%,-18%,43%,-4,-11%,5
Cn1c(=O)oc2cc(S(=O)(=O)Nc3ccc4c(c3)OCO4)ccc21,.,26%,?,25,?,14*
CCOC(=O)c1ccc(NC(=O)NNS(=O)(=O)c2cc(OC)ccc2OC)cc1,5.2µM*,20%,-3%,-1,41%,0
CNc1cncc(-c2ccoc2)n1,.,8%,.,.,.,.
Cc1sc2ncnc(SCC(=O)Nc3ccc(S(=O)(=O)N4CCOCC4)cc3)c2c1C,.,-7%,18%,.,.,.
CCC(=O)c1ccc(N2CCOCC2)c(F)c1,.,-4%,11%,.,.,.
CC1CC(C)CN(C(=O)CSc2nc(N)cc(=O)[nH]2)C1 (stereo unspecified),63%,-2%,17%,-2,9%,-2
Nc1nc2c(Cl)ccc(Cl)c2s1,8.3µM*,-3%,-2%,32,?,-4
Oc1oc(-c2ccccc2)nc1C=NCc1ccccc1,73%,-18%,-19%,119*,.,61*
CN1CCN(C2=C(Cl)C(=O)N(c3ccc(Cl)cc3)C2=O)CC1,.,-23%,0%,25,?,9
Cc1cccc(N=C/C(C(=O)C(F)(F)F)=C(\O)c2ccco2)c1,39%,-3%,-9%,-5,24%,-1
COc1ccccc1NC(=O)C(C)OC(=O)CCCOc1ccccc1 (stereo unspecified),4%,3%,6%[8.37 µM],.,3%,.
